Reference: ChEMBL document CHEMBL3433997, “St. Jude Leishmania screening dataset” (2016)

Legend:
Type in all cases: functional
[1] = target: Solute carrier family 2, facilitated glucose transporter member 1 (Homo sapiens) (UniProt P11166); experiment: ST_JUDE_LEISH: Cytotoxicity at 2uM final concentration against transgenic Leishmania Mexicana promastigotes LmGLUT1 that are glucose transport deficient and complemented with the human glucose transporter GLUT1. Activity is measured by DNA content using SYBR green in vitro
[2] = target: Hexose transporter 1 (Plasmodium falciparum) (UniProt O97467); experiment: ST_JUDE_LEISH: Cytotoxicity at 2uM final concentration against transgenic Leishmania Mexicana promastigotes LmPfHT that are glucose transport deficient and complemented with the Plasmodium falciparum hexose transporter. Activity is measured by DNA content using SYBR green in vitro
[3] = target: Glucose transporter (Leishmania mexicana) (UniProt O61059); experiment: ST_JUDE_LEISH: Cytotoxicity at 2uM final concentration against transgenic Leishmania Mexicana promastigotes LmGT2 that are glucose transport deficient and complemented with the L. Mexicana glucose transporter 2. Activity is measured by DNA content using SYBR green in vitro

Chain of Solute carrier family 2, facilitated glucose transporter member 1 (Homo sapiens) (P11166 whole entry): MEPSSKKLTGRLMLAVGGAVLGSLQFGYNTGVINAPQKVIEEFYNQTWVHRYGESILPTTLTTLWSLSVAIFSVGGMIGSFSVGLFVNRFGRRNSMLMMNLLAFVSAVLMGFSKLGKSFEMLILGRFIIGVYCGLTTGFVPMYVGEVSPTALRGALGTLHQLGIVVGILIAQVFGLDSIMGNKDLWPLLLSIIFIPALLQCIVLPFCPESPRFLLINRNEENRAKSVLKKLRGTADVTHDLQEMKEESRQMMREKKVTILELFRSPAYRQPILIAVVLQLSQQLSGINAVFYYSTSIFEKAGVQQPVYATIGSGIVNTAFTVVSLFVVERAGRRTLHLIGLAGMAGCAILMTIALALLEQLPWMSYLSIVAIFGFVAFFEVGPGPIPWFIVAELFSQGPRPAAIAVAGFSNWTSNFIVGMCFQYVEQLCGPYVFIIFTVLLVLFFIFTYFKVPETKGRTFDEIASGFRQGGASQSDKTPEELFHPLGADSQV

| Compound | inhibition [1] [%] | inhibition [2] [%] | inhibition [3] [%] |
| --- | --- | --- | --- |
| COCc1nc(-c2ccccc2)nc(N2CCN(C(=O)NC(C)C)CC2)c1Cc1ccccc1F | 8.3 | 6.85 | 6.8 |
| Cc1cccc(OC2CCN(c3ncc(C(=O)NCCCN4CCCC4=O)cc3Cl)CC2)c1 | 0.59 | 2.47 | 0.99 |
| Cc1ccc(C(=O)Nc2ccc(F)c(F)c2F)cc1S(=O)(=O)N1CCCCC1 | 4.08 | 3.47 | 0.7 |
| CN(c1ccccc1)S(=O)(=O)c1cccc(NC(=O)c2ccc(-n3ccnc3)c([N+](=O)[O-])c2)c1 | 2.91 | 3.61 | 0.73 |
| O=C(NC1CC1)c1ccc(N2CCCC(COc3ccccc3F)C2)nc1 (stereo not given) | 2.73 | 1.75 | 2.62 |
| COc1ccc(-c2cnc(N)c(-c3ccc(O)c(OC)c3)c2)cn1 | 0.58 | 0.38 | 1.13 |
| Cc1cccc2nc(-c3ccc(-c4ccc(NC(=O)Nc5cccc(C#N)c5)cc4)s3)[nH]c12 | 9.25 | 6.92 | 8.07 |
| Cc1nc(-c2nc(N3CCOCC3)ncc2-c2ccsc2)sc1C | -1.47 | -0.4 | 1.4 |
| COc1ccc(-c2ccc(NC(=O)c3cccc(C#N)c3)cc2)cc1CN1CCC(O)CC1 | -0.68 | -0.84 | 2.05 |
| CCc1ccc(NC(=O)c2cccc(CN3CCCN(Cc4cccc(O)c4)CC3)c2)cc1 | 3.9 | 3.08 | 2.2 |
| COc1cc(Cc2cnc(N)nc2N)ccc1OCC(=O)Nc1ccc(C)cc1 | 8.4 | 9.26 | 8.92 |
| O=[N+]([O-])c1cccc(CNCC2CCN(Cc3ccc(O)cc3)CC2)c1 | 21.4 | 5.62 | 2.59 |
| COc1ccc(Cc2cccc(C(C(=O)NCc3cc(Cl)cc(Cl)c3)N3CCN(C)CC3)c2)cc1 (stereo not given) | -1.02 | -1.26 | 0.4 |
| O=C(Nc1ccc(-n2ccc(C(F)(F)F)n2)cc1)c1cccs1 | 0.18 | 0.85 | 0.42 |
| Oc1cccc(Nc2ccnc3cc(-c4cc5ccccc5o4)ccc23)c1 | -0.71 | -0.27 | -2.34 |
